From PubChem BioAssay (NCATS)
Inconclusive results are not listed. Unmarked numbers belong to inactive results. Calls come from the whole dose curve; as a rule, active = well fitted inhibition curve with a large enough effect; inconclusive = small, poorly fitted or top-dose-only effect; inactive = flat fitted curve, though single readings scatter. *1 amine or outer side, *2 acyl side, *3 side chain or, on linkers, in order; H or OH if unused. Where a SMILES comes first, the peptide text is derived from it. Bridges are numbered along the chain shown (N, C = ends). [ ]: non-standard residue; d: D form. The star is where a group is joined. pTerphenylCO(4''-OnC5H11) = CCCCCOc1ccc(-c2ccc(-c3ccc(C(=O)*)cc3)cc2)cc1; Orn(4R-OH,5R-OH) = O=C([C@H](C[C@@H](O)[C@@H](O)N[*:3])N[*:1])[*:2]; hTyr(3S-OH,4S-OH) = N[C@H](C(=O)O)[C@H](O)[C@@H](O)c1ccc(O)cc1; Pro(3S-OH,4S-Me) = C[C@H]1CN[C@H](C(=O)O)[C@H]1O; Hyp = O=C(O)[C@@H]1C[C@@H](O)CN1

The compounds below were run on CRL-7250 (assay: Cytotoxic Profiling of Annotated Libraries Using Quantitative High-Throughput Screening (AID 1296008; note: nearly all actives have a fitted effect of over 60% in size)). Conditions: Five cell lines viability, CellTiter-Glo ATP luminescence, 48-72 h; max response: hits give low values.
How it was run: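 Cells exposed to compounds for 48 or 72 hr at 37 degrees Celsius. Viability read as ATP-coupled luminescence with CellTiter-Glo after 10 min at room temperature.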
% is set by controls: 0 for no effect and ±100 for the full control effect.

| Structure (SMILES) | max response [%] |
| --- | --- |
| Cc1cccc(-c2[nH]ncc2-c2ccc(F)c(-c3cnn(CCO)c3)c2)n1 | -17.9 |
| CC1OC(OC2C(O)COC(O[C@@H]3[C@@H](O)[C@@H](O)[C@H](OC4C(OC(=O)[C@]56CCC(C)(C)CC5C5=CCC7[C@@]8(C)C[C@H](O)[C@H](OC9OC(CO)C(O)C(O)C9O)[C@@](C)(CO)C8[C@H](O)C[C@@]7(C)[C@]5(C)CC6)OCC(O)C4O)O[C@H]3C)C2O)C(O)C(O)C1O (some centres undefined) | -12.5 |
| Cc1cc(F)ccc1-c1nc(NCCN=C(N)NC#N)nc2c1ccc(=O)n2-c1c(F)cccc1F | 1.44 |
| CCOc1ccc(-n2c([C@@H](C)N(Cc3cccnc3)C(=O)Cc3ccc(OC(F)(F)F)cc3)nc3ncccc3c2=O)cc1 | 0.299 |
| O=C(C(Cc1cccc(C(F)(F)F)c1)NS(=O)(=O)c1cc(F)c2c(c1)CCNC2)N1CCCC1 (centres undefined) | -1.14 |
| COc1ccc(N2CCN(C(=O)c3cc4c(s3)-c3ccccc3S(=O)(=O)C4)CC2)cc1 | 4.26 |
| CC(=O)O[C@H]1C[C@@](O)(C(C)C)[C@@H]2[C@@H](OC(=O)c3ccc(O)cc3)CC(C)=CC[C@@]12C | 3.65 |
| CC(C)C[C@H](CO)Nc1nc(S[C@@H](C)c2ccccc2)nc2nc(N)sc12 | 1.1 |
| CCCCCOc1ccc(-c2ccc(-c3ccc(C(=O)N[C@H]4C[C@@H](O)[C@@H](O)NC(=O)[C@@H]5[C@@H](O)[C@@H](C)CN5C(=O)[C@H]([C@@H](C)O)NC(=O)[C@H]([C@H](O)[C@@H](O)c5ccc(O)cc5)NC(=O)[C@@H]5C[C@@H](O)CN5C(=O)[C@H]([C@@H](C)O)NC4=O)cc3)cc2)cc1 ({pTerphenylCO(4''-OnC5H11)}-[Orn(4R-OH,5R-OH)]T[Hyp][hTyr(3S-OH,4S-OH)]T[Pro(3S-OH,4S-Me)]; lactam 1-C) | 4.73 |
